Data as given in the supplement of paper PMC6555819.

Experiments:
Experiment in all cases: PBM binding z-score (relative to random genomic background probes); higher = stronger binding; sequences stand for … in GC…GCGATTGACAGCGTAGAATGAAGG
[1] = system: RARb homodimer (NR concentration 270 nM)
Summary of the method: (§1)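 Scanned fluorescence from custom Agilent 4×180K protein-binding microarrays was regression-normalized. Binding z-scores use random background probes as reference. Ligand-free nuclear receptor dimers were incubated on the arrays for 1 h and detected with antibodies against each partner (one per run).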

[2] = system: RARg:RXRa (NR concentration 270 nM, RXRa partner concentration 90 nM)
Summary of the method: as §1

[3] = system: RARg homodimer (NR concentration 270 nM)
Summary of the method: as §1

[4] = system: RXRa DBDmut IVT, anti-RXR (DBD mutation: RXRa K156A/R161A, NR concentration 90 nM)
Summary of the method: as §1

[5] = system: RXRa homodimer (NR concentration 180 nM)
Summary of the method: as §1

[6] = system: THRa:RXRa (NR concentration 90 nM, RXRa partner concentration 90 nM)
Summary of the method: as §1

[7] = system: THRa homodimer (NR concentration 90 nM)
Summary of the method: as §1

[8] = system: VDR homodimer (NR concentration 270 nM)
Summary of the method: as §1

Row | Sequence | PBM binding z-score [1] | PBM binding z-score [2] | PBM binding z-score [3] | PBM binding z-score [4] | PBM binding z-score [5] | PBM binding z-score [6] | PBM binding z-score [7] | PBM binding z-score [8]
1 | CCTCTGAGGACAGAAGGTCAGAGCTGTCCGCTTT | 3.74 | 3.76 | 3.58 | 1.08 | 2 | 3.4 | 1.58 | 0.647
2 | TCTTGTATATCAAGCAGGTTAAGAAAGCCTGAGT | 0.552 | 0.261 | -0.15 | 0.788 | 0.587 | 0.47 | -0.282 | 0.228
3 | TAGCCTAGGTCATGAGGGCCAGTATAGTGTCGGC | 3.01 | 4.06 | 4.57 | 0.234 | 3.23 | 3.04 | 0.958 | 0.404
4 | ATACCAAGGTGATCGTTAGGTCGTTGATACTAAC | 1.02 | 0.983 | 0.72 | 0.203 | 0.459 | 2.26 | 1.49 | 0.472
5 | CCTTACGGGTCACTTCAGGTTATAGCATCGGAGT | 2.86 | 4.35 | 4.1 | 1.67 | 4.38 | 5.04 | 1.29 | 1.71
6 | TCCTATAGGTAATACAGGTGAAAGTCGGCATCTA | 0.461 | 0.471 | 0.243 | 1.05 | 0.757 | 0.883 | 0.298 | -0.333
7 | ACTTTTAGTTGAGACGAGGGCAACCGATAGGTTG | 1.35 | 0.942 | 1.03 | 0.926 | 0.7 | 2.53 | 0.433 | 1.02
8 | TAGCCTAGGTCAGATCGGGCCGGTATACGCTATA | 1.98 | 2.67 | 3.43 | -0.551 | 0.992 | 3.11 | 0.09 | -0.328
9 | AGAATGAGGTTATACGTAGATCGGGGAAGAAAGT | 0.901 | 1.6 | 0.926 | 2.14 | 2.27 | 2.12 | 0.732 | 0.909
10 | ATATGTAGGTTAAGTGTCATTCAGGTTGGTTCGC | 2.02 | 1.53 | 1.47 | 1.1 | 1.9 | 1.58 | 1.08 | 1.53
11 | CCTACTGGGCCAAAGGTCATTGATTCCAATGCTC | 4.66 | 5.94 | 4.86 | 1.43 | 7.21 | 3.33 | 0.631 | 2.09
12 | TCATATAGGTAAGGGTGAAAGTCGAACGATATGA | 0.703 | 0.914 | 0.595 | 0.475 | 1.36 | 0.89 | -0.108 | -0.201
13 | ACTCGGAGGACCAAGGTCAGAGCTACGCCAGTGA | 2.9 | 2.35 | 2.61 | 0.197 | 2.03 | 2.44 | 1.17 | 0.899
14 | TCTCGGAGGACATGAAAGGTCAGAGCTCGACATC | 4.53 | 4.22 | 4.21 | 1.18 | 3.67 | 3.34 | 0.586 | 0.768
15 | TCTAGCACGCCAGAGGGTCACTCAAGAGGTACGG | 2.3 | 2.29 | 1.68 | 0.0776 | 2.41 | 1.48 | -0.414 | 0.501
16 | CGACCTAGGTCAAGGACAGTGAATCTCCGCACGC | 3.02 | 4.65 | 4.69 | 1.82 | 3.41 | 3.39 | 2.25 | 0.294
17 | CGAACTAGGTCATTGACAGGACAGTGTATAGTAA | 2.93 | 4.51 | 4.13 | 2.69 | 2.38 | 3.02 | 0.913 | 1.47
18 | CATACAGGGTCAGCTAGGCCAGCGTAGGGACGGC | 3.43 | 4.42 | 4.81 | 1.4 | 4.2 | 3.3 | 0.936 | 0.947
19 | TCTATTAGTTGCAGGGCAACCGACGAGTCCGTTT | 0.506 | 0.104 | 0.0745 | 1.28 | 0.296 | 0.323 | 0.293 | 1.45
20 | TCATATTGGTAAATGCTAGGTGAAAGTCCGATCT | 0.619 | 0.03 | 0.0161 | 1.7 | 0.255 | 0.808 | 0.878 | 0.578
21 | TAGGCTAGGTCATTGGGCCAGTATAGTACGCATC | 2.94 | 3.67 | 4.61 | 1.54 | 2.5 | 2.54 | 0.641 | 1.09
22 | TATCGGAGGACACGAAGGTCAGAGCTTTCCAGAG | 3.47 | 3.17 | 3.73 | 0.00455 | 1.79 | 2.88 | 0.977 | 1.46
23 | GCAAGTTGGTCAGTAAAAGGTCACACACCGGTCG | 5.2 | 5.36 | 4.48 | 0.685 | 5.47 | 3.61 | 1.82 | 1.96
24 | GTACCAAGGTGAATAGGTGGTTGATGAGTAGGCG | 0.863 | 0.652 | 0.628 | -0.536 | 0.63 | 1.3 | 0.799 | -0.0991
25 | TCATATAGGTATATGCTAGGTGAAAGTCCGATCT | 0.347 | 0.291 | 0.277 | 1.6 | 0.588 | 1.23 | 0.758 | -0.0233
26 | ACAGACAGGTCATGAAGGTAACTCAGGCTATCAT | 3.05 | 4.63 | 4.19 | 1.69 | 4.56 | 3.12 | 0.575 | 1.23
27 | TCATGTAGATCAACAGGAGGTTAAGAAAGATCGA | 0.329 | 0.904 | 0.374 | 0.621 | 1.04 | 0.683 | -0.647 | 0.15
28 | CCTACTGGGCCAAAATGGTCATTGATGCCGATAA | 0.177 | 0.104 | 0.0823 | -0.811 | -0.05 | -0.37 | -0.637 | -0.747
